Experiment [1] is described as follows: inhibitors of TNFa-induced NFkB p65 translocation, primary screen, imaging, HUVEC, MLSMR starter and 10KST1 sets (AID 438;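 active = inhibition above 20% together with a positive visual image hit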;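 also: compound added about 3h40 before a 20 min TNFalpha stimulation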;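 as to inhibition: signal is the nuclear over cytoplasmic p65 intensity ratio per well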). The note with it: HUVEC TNFa-induced p65 nuclear translocation; cell count: measured here: nuclei count (cytotoxicity indicator), at 2.08 µM; inhibition: at 2 µM, stronger effect = higher value, 0% TNFa-plus-vehicle, 100% no-TNFa wells.
Experiment [2] can be described thus: inhibitors of mutant huntingtin aggregation, primary screen, imaging, exon1htt(103Q)mCFP cells, high-content imaging (AID 483;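 active = visual image review flags a hit and inhibition of aggregation exceeds 20%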;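 also: compound exposure lasted 3 days before fixation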;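 as to nuclei count: percent of the per-plate median nuclei count of sample wells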). The note with it: exon1htt(103Q)mCFP cell line, aggregate imaging, at 2 µM; inhibition of aggregation: stronger effect = higher value; nuclei count: measured here: cell count, toxicity.
Experiment [3] is described as follows: inhibitors of E-selectin induction by TNFa, primary screen, imaging, HUVEC, immunofluorescence, MLSMR starter and 10KST1 sets (AID 487).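 As to inhibition: signal is fraction of cell area covered by stained E-selectin grains.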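 As to nuclei count: 100% = median nuclei count of all wells on the same plate.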 The note with it: HUVEC TNFalpha-induced E-selectin immunofluorescence imaging, at 2 µM; inhibition: stronger effect = higher value; nuclei count: measured here: cell number, toxicity.
For experiment [4], the target named is Voltage-gated potassium channel subunit beta-2 (Rattus norvegicus) (UniProt P62483). The experiment is described as follows: KvBeta enzyme negative modulators, primary screen, biochemical, NADPH fluorescence (AID 622;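 active = fluorescence slope higher than the sample average by over 3 SD, cut at about -0.22 in these data, passing the limit was not always enough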;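 also: slope of raw intensity against log time taken from 70 to 1610 s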). The note with it: recombinant KvBeta, 4-cyanobenzaldehyde reduction, at 10 µM, stronger effect = higher value.
Chain of Voltage-gated potassium channel subunit beta-2 (Rattus norvegicus) (P62483 whole entry, looked up): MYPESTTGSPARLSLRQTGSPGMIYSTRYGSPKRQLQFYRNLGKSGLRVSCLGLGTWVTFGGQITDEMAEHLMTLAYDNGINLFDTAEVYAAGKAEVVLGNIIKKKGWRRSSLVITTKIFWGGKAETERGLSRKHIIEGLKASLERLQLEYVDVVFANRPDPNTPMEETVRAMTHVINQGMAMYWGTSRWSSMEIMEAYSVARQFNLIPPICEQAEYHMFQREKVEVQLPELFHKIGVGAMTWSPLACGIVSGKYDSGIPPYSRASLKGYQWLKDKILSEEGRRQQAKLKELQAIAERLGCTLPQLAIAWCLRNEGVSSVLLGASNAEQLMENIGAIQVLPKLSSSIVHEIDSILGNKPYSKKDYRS
Experiment [5] has the same target. Description: KvBeta positive modulators, primary screen, biochemical, NADPH fluorescence (AID 623;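 active = NADPH fluorescence slope more negative than the mean of all samples by about 3 SD, 99.7% confidence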;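 also: fluorescence intensity change per second fitted from 20 to 320 s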). The note with it: Recombinant KvBeta, NADPH fluorescence decrease slope, 10 min; at 10 µM; stronger effect = lower value.
Experiment [6] deals with Alpha-2C adrenergic receptor (Homo sapiens) (UniProt P18825). Description: modulators of alpha2C/GIRK thallium flux, primary screen, cell-based, HEK293 alpha2C/GIRK1/2 (AID 624;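 active = fluorescence slope after compound addition differing from the mean of all screened samples at 99.7% confidence, in either direction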;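 also: slope of fluorescence ratio to pre-addition baseline per second over 15 to 24 s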). The note with it: thallium flux BTC fluorescence, at 10 µM, actives lie on both sides.
Chain of Alpha-2C adrenergic receptor (Homo sapiens) (P18825 whole entry, looked up): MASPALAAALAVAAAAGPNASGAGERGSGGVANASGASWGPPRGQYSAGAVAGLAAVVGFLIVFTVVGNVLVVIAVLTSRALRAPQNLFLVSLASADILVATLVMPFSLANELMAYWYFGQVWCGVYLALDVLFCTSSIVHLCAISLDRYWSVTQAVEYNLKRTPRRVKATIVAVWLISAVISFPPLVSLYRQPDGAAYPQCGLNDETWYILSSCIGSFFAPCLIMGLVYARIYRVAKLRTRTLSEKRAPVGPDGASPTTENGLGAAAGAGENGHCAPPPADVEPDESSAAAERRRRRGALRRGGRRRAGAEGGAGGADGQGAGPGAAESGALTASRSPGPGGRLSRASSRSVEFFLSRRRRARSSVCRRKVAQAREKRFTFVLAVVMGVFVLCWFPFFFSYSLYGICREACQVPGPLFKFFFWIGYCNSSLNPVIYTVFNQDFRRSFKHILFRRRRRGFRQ
Experiment [7] is described as follows: inhibitors of Sendai virus-induced IRF3 signaling, primary screen, TLR/RLR signaling modifier project, cell-based, Sendai virus stimulus, luciferase, 10K MLSCN set (AID 602276;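 active = inhibition at or above 50% at 10 µM; inactive = inhibition below 50%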;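 also: firefly luciferase from ISG56 promoter only with Renilla not read in this screen; 0% = Sendai virus plus DMSO and 100% = medium plus DMSO without virus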). The note with it: HEK293 RL24 IRF3 luciferase reporter, at 10 µM, stronger effect = higher value. Background: In a reporter assay the amount or activity of a reporter protein is the signal.
A short description of experiment [8]: inhibitors of poly I:C-induced TLR3 signaling, primary screen, cell-based, poly I:C stimulus, luciferase, 10K MLSCN set (AID 602277;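 active = inhibition of the reporter signal at or above 50%; inactive = inhibition below 50%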). The note with it: HEK293-TLR3 RL24 IRF3 luciferase reporter, at 10 µM, stronger effect = higher value.

Nine compounds from PubChem BioAssay can be followed below.

The source made the active and inactive calls.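 The calls were made as follows, unless noted: active = visually confirmed hit in the image check and inhibition above 20%; inconclusive = visually confirmed hit but inhibition not above 20%; inactive = no visual hit in the image check.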

Regarding `CCOc1ccc(C2CC(c3cccc(OC)c3)Nc3nc(N)nn32)cc1` (centres undefined), in experiment [1], the cell count turned out to be 562. Moreover, the inhibition (commonly the change of the read-out against control, counted positive when it falls) is 5.4% (inactive) in experiment [1], 36.3% (inactive) in experiment [3], -7.71% (inactive) in experiment [7] and -1.03% (inactive) in experiment [8]. Besides, in experiment [2], the inhibition of aggregation is 15.4% (inactive). In addition, the nuclei count in experiment [2] was 100%; in experiment [3] it was 97.4%. In addition, the fluorescence slope in experiment [4] is -0.619 (inactive). In experiment [5], the NADPH fluorescence slope was 7.9e-07 (inactive). Moreover, the slope in experiment [6] was 0.00629 (inactive).

Take `Cc1cc(C(=O)N2CCN(C/C=C/c3ccccc3)CC2)no1`: the cell count in experiment [1] worked out at 242. Moreover, the inhibition in experiment [1] was 8.7% (inactive); in experiment [3] it was 11.3% (inactive); in experiment [7], 13% (inactive); in experiment [8] it was 25.3% (inactive). Moreover, in experiment [2], the inhibition of aggregation is -4.4% (inactive). Moreover, the figures for the nuclei count in experiment [2] and in experiment [3] were 101% and 98.6%, respectively. Besides, the fluorescence slope in experiment [4] is -0.465 (inactive). In experiment [5], the NADPH fluorescence slope is 1.9e-06 (inactive). In addition, the slope in experiment [6] was 0.0056 (inactive).

`O=C(NC1CCCC1)C(c1ccco1)N(Cc1ccccc1)C(=O)c1csnn1` (centres undefined): in experiment [1], the cell count is 426. In addition, the inhibition in experiment [1] was 5.4% (inactive); in experiment [3], -9.3% (inactive); in experiment [7] it was 17.4% (inactive); in experiment [8] it was 29.4% (inactive). Also, the inhibition of aggregation in experiment [2] is -6.3% (inactive). For the same compound, the results for the nuclei count in experiment [2] and in experiment [3] were 97.6% and 107%, respectively. The fluorescence slope in experiment [4] was -0.582 (inactive). Also, the NADPH fluorescence slope in experiment [5] was -3.8e-05 (inactive). The slope in experiment [6] is 0.006 (inactive).

For the compound `O=C(Nc1ccc(Cl)cn1)c1cccnc1`, in experiment [1], the cell count turned out to be 340. The inhibition is -8% (inactive) in experiment [1], -1.5% (inactive) in experiment [3], -14% (inactive) in experiment [7] and -34.8% (inactive) in experiment [8]. Further, in experiment [2], the inhibition of aggregation is 2.7% (inactive). The nuclei count came to 107% in experiment [2] and 102% in experiment [3]. Besides, the fluorescence slope in experiment [4] is -0.473 (inactive). In addition, the NADPH fluorescence slope in experiment [5] is 1.1e-05 (inactive). Further, in experiment [6], the slope is 0.00527 (inactive).

Take `O=C(c1cccnc1)N1CCN(Cc2ccc3c(c2)OCO3)CC1`: the cell count in experiment [1] stood at 64. The inhibition in experiment [1] was 11% (inactive); in experiment [3] it was 29.2% (inactive); in experiment [7] it was 14.2% (inactive); in experiment [8] it was 13.5% (inactive). The inhibition of aggregation in experiment [2] was -2.8% (inactive). Further, the nuclei count in experiment [2] came to 88.3%; in experiment [3], 87.6%. The fluorescence slope in experiment [4] was -0.411 (inactive). Besides, the NADPH fluorescence slope in experiment [5] was -5.6e-05 (inactive). The slope in experiment [6] was 0.00498 (inactive).

Regarding `CCOC(=O)C1CCCN(CCCc2ccccc2)C1` (centres undefined), the cell count in experiment [1] was found to be 361. The inhibition in experiment [1] was -17.4% (inactive); in experiment [3] it was -32.5% (inactive); in experiment [7], 6.58% (inactive); in experiment [8], 38% (inactive). For the same compound, the inhibition of aggregation in experiment [2] is -1.3% (inactive). The nuclei count was 118% in experiment [2] and 108% in experiment [3]. Also, the fluorescence slope in experiment [4] was -0.438 (inactive). The NADPH fluorescence slope in experiment [5] is -2.5e-05 (inactive). The slope in experiment [6] was 0.00567 (inactive).

For the compound `COc1ccc(CCNC(=O)C2CCN(S(=O)(=O)c3cc(OC)ccc3OC)CC2)cc1`, in experiment [1], the cell count came out at 269. Also, the inhibition is -5.3% (inactive) in experiment [1], -26.1% (inactive) in experiment [3], 14.7% (inactive) in experiment [7] and 31.4% (inactive) in experiment [8]. Besides, the inhibition of aggregation in experiment [2] is 3% (inactive). Further, the values for the nuclei count in experiment [2] and in experiment [3] were 93.2% and 98.3%, respectively. Besides, the fluorescence slope in experiment [4] was -0.39 (inactive). For the same compound, in experiment [5], the NADPH fluorescence slope is -6.1e-05 (inactive). The slope in experiment [6] was 0.00597 (inactive).

In the case of `Cc1cc(C)nc(NC(=O)c2c(-c3c(Cl)cccc3Cl)noc2C)n1`, the cell count in experiment [1] came out at 648. The inhibition in experiment [1] was 2% (inactive); in experiment [3], -7.8% (inactive); in experiment [7], -2.48% (inactive); in experiment [8], 7.12% (inactive). Also, in experiment [2], the inhibition of aggregation is 3.9% (inactive). The nuclei count is 95.5% in experiment [2] and 109% in experiment [3]. Besides, the fluorescence slope in experiment [4] is -0.435 (inactive). Moreover, the NADPH fluorescence slope in experiment [5] was 7.7e-06 (inactive). In experiment [6], the slope is 0.00547 (inactive).

Turning to `CCCS(=O)(=O)N1CCN(C(=O)c2cccnc2)CC1`, the cell count in experiment [1] was 374. Moreover, the inhibition is 5.5% (inactive) in experiment [1], 18.3% (inactive) in experiment [3], 8.38% (inactive) in experiment [7] and 19.6% (inactive) in experiment [8]. Moreover, the inhibition of aggregation in experiment [2] was -5.9% (inactive). Besides, the nuclei count worked out at 98.3% in experiment [2] and 114% in experiment [3]. The fluorescence slope in experiment [4] is -0.431 (inactive). In experiment [5], the NADPH fluorescence slope was -6.9e-05 (inactive). Besides, in experiment [6], the slope was 0.0059 (inactive).
